Experimental data as given in PubChem BioAssay AID651658 (Broad Institute, 2012).
In all, about 340,000 compounds went through this assay and about 5,100 (1.5%) were called active.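 Rule for the calls: active = mean Tm shift, scaled 0 neutral to 100 positive control, at about 1.3% or above, every replicate too (limit read from the data); inconclusive = no clear call, values can overlap the other calls; inactive = the rest.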 The list comes from a sample in which actives are over-represented; it also holds similar structures and randomly drawn compounds.

Biological target: Fibroblast growth factor 22 (Homo sapiens) (UniProt Q9HCT0)
Sequence (Q9HCT0 whole entry, looked up): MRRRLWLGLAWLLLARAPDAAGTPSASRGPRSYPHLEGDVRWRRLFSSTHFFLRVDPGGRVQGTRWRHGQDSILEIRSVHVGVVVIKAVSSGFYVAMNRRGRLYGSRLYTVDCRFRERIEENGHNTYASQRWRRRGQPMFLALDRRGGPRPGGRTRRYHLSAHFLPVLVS
Experiment: binders of human FGF22 protein, primary screen, FGF22 synaptogenesis inhibitor project, biophysical, thermal shift, single point (AID 651658)
Settings: recombinant FGF22 thermal shift, SYPRO orange fluorescence; at 9.99 µM; active compounds read high; percent of sucrose octasulfate shift, DMSO zero

Compound	activity (Tm shift, normalised)
CC(C(=O)O)n1cnc2sc3c(c2c1=O)CCCC3 (stereo unspecified)	43.5% (active)
COc1ccc(C2=NN(C(=O)c3ccccc3C(=O)O)C(c3ccccc3O)C2)cc1 (stereo unspecified)	-0.24% (inactive)
CCCNC(=O)C[C@@H]1C[C@H]2c3cc(NC(=O)Nc4ccccc4F)ccc3O[C@H]2[C@H](CO)O1	-0.607% (inactive)
S=C(Cc1ccc(Cl)cc1)N1CCOCC1	43.7% (active)
COc1cccc(CNC(=O)C[C@H]2CC[C@@H](NC(=O)C3CCC3)[C@@H](CO)O2)c1	-0.144% (inactive)
CC[N+]1(CC)CC2=Cc3ccccc3CC2C1 (stereo unspecified)	43.3% (active)
C/C=C/c1cnc2c(c1)C(=O)N([C@H](C)CO)C[C@H](C)[C@@H](CN(C)CC1CCOCC1)O2	-0.049% (inactive)
C[C@@H]1CCCCO[C@@H](CN(C)Cc2ccc(C(=O)O)cc2)[C@H](C)CN([C@@H](C)CO)C(=O)c2cc(NC(=O)Nc3ccc(C(F)(F)F)cc3)ccc2O1	-0.357% (inactive)
COc1cc(NC(=O)COC(=O)c2cnc(C)cn2)c(C)cc1[N+](=O)[O-]	43.3% (active)
CC(C)NC(=O)N[C@@H]1CC[C@@H](CCNS(=O)(=O)Cc2ccccc2)O[C@@H]1CO	-0.299% (inactive)
CCOc1c(OC)cccc1C(=O)NCC1(c2ccccc2)CCCC1	-0.318% (inactive)
CCc1nnc(NC(=O)c2cccc(S(=O)(=O)N(C)c3ccc(OC)cc3)c2)s1	0.249% (inactive)
CN(C)C(CNC(=O)Cc1ccc([N+](=O)[O-])cc1)c1ccccc1 (stereo unspecified)	42.9% (active)
CCCNC(=O)C[C@@H]1CC[C@H]2[C@@H](COC[C@@H](O)CN2Cc2ccccc2F)O1	0.109% (inactive)
CO[C@@H]1CN(C)C(=O)c2ccc(NS(C)(=O)=O)cc2OC[C@H](C)N(C(=O)C2CC2)C[C@H]1C	-0.096% (inactive)
Cc1cc(C)cc(N(CC(=O)NC2CCCC2)C(=O)CCC(=O)Nc2cc(C)on2)c1	-0.343% (inactive)
CN(C)C(=O)C[C@H]1CC[C@H](NC(=O)NC2CCCC2)[C@@H](CO)O1	-0.127% (inactive)
O=C(O)CSCC(=O)Nc1ccc(C(F)(F)F)cc1	43% (active)
CN(c1ccc2nc3ccccc3c(=O)n2n1)C1CCCCC1	43.9% (active)
CNC(=O)/C(C#N)=C/c1c(F)cccc1Cl	0.243% (inactive)
N#Cc1c(NC(=O)C2CCCO2)sc2c1CCCCC2 (stereo unspecified)	0.476% (inactive)
O=C(N[C@H]1CC[C@@H](CCNS(=O)(=O)c2cccc(Cl)c2)O[C@@H]1CO)c1ccccc1	-0.047% (inactive)
COC(=O)[C@@H]1[C@@H](CO)[C@@H]2Cn3c(ccc(-c4ccccc4)c3=O)[C@@H]2N1C(=O)C1CC1	-0.013% (inactive)
Cc1ccc(CN2CCN(Cc3cn(C)nc3-c3ccccc3)CC2CCO)o1 (stereo unspecified)	-0.412% (inactive)
C[C@@H]1CCCCO[C@@H](CN(C)Cc2ccncc2)[C@H](C)CN([C@H](C)CO)C(=O)c2cc(NC(=O)Cc3ccccc3)ccc2O1	25.7% (active)
COCC(=O)N1CC2(C1)CN(C(=O)COC)[C@@H](CO)c1c2c2ccc(OC)cc2n1C	-0.043% (inactive)

Compound	activity (Tm shift, normalised)
C[C@H](CO)N1C[C@H](C)[C@H](CN(C)C(=O)Nc2ccc(F)cc2)Oc2ncc(-c3cc4ccccc4o3)cc2C1=O	-0.101% (inactive)
COC(=O)[C@@H]1[C@@H](CO)[C@@H]2Cn3c(ccc(-c4ccc(OC)cc4)c3=O)[C@@H]2N1C	0.199% (inactive)
COC(=O)c1cc(OCC(=O)NC2CCCc3ccccc32)cc(C(=O)OC)c1 (stereo unspecified)	0.172% (inactive)
CCN1CCN(C(=O)CSc2ccc(C)cc2)CC1	-0.037% (inactive)
CN(C)C(=O)c1ccc(-c2ccc([C@@H]3[C@@H](CO)N4CCCCN(CC5CC5)C[C@H]34)cc2)cc1	-0.109% (inactive)
CCCCCOc1ccc(/C=C/C(=O)NCCc2nc3ccccc3[nH]2)cc1OC	0.206% (inactive)
C[C@H]1CN([C@@H](C)CO)S(=O)(=O)c2ccc(Br)cc2O[C@H]1CN(C)Cc1ccccn1	-0.079% (inactive)
CC1CN(C(=O)c2cccc(NS(=O)(=O)c3ccc(Br)cc3)c2)CC(C)O1 (stereo unspecified)	0.103% (inactive)
O=C(c1cnccn1)N1CC(=O)N2[C@H](C1)[C@H](c1ccc(/C=C/c3ccccc3)cc1)[C@@H]2CO	-0.069% (inactive)
C[C@@H]1CN([C@H](C)CO)C(=O)c2cc(NC(=O)Cc3ccccc3)ccc2O[C@@H](C)CCCCO[C@@H]1CN(C)Cc1ccncc1	-0.393% (inactive)
CCCCN1CC(N2CCN(Cc3cccc(C)c3)CC2)CS1(=O)=O (stereo unspecified)	1.92% (active)
O=C(NCCO)c1cccc(-c2cccc3nccn23)c1	-0.228% (inactive)
O=C(CSc1nnc2ccccn12)c1ccccc1	-0.056% (inactive)
COc1cc(C(=O)NCc2ccncc2)cc(Br)c1OCc1ccccc1	-0.2% (inactive)
O=C(CN(CC1CCCO1)C(=O)CNS(=O)(=O)c1ccc(Cl)cc1)NCc1ccccc1 (stereo unspecified)	-0.087% (inactive)
O=C(Cc1ccncc1)NCC[C@H]1CC[C@H](NC(=O)Nc2cccc(F)c2)[C@H](CO)O1	-0.333% (inactive)
C/C=C/c1ccccc1[C@@H]1[C@@H](CO)N(C(=O)CN2CCOCC2)[C@H]1C#N	-0.302% (inactive)
CCCNC(=O)N(C)C[C@@H]1Oc2cc(-c3ccccc3)ccc2S(=O)(=O)N([C@H](C)CO)C[C@H]1C	-0.206% (inactive)
O=C(Nc1cc(F)ccc1F)N[C@@H]1C=C[C@@H](CC(=O)N2CCc3ccccc3C2)O[C@@H]1CO	-0.137% (inactive)
N#C[C@@H]1[C@H](c2ccc(C#CC3CCCCC3)cc2)[C@@H](CO)N1S(=O)(=O)c1ccccc1	0.098% (inactive)
Cc1ccc(S(=O)(=O)Oc2ccc(/C=N/NC(=O)c3ccncc3)cc2)cc1	0.38% (inactive)
O=C(CNC(=O)c1ccco1)NNC(=O)c1ccc(Br)cc1	-0.466% (inactive)
CCCc1cc(=O)[nH]c(SCC(=O)Nc2ccc(C(=O)Nc3ccccc3OC)cc2)n1	-0.412% (inactive)
CN(C)CC(=O)N1[C@@H](CO)[C@H](c2ccccc2)C12CN(C(=O)c1cccc(F)c1)C2	0.354% (inactive)
Cc1ccc(S(=O)(=O)N2C[C@@H](O)COC[C@@H]3O[C@H](CC(=O)NCCCN(C)C)CC[C@H]32)cc1	0.016% (inactive)
O=C(/C=C/c1c(F)cccc1Cl)Nc1nn[nH]n1	43.2% (active)

Compound	activity (Tm shift, normalised)
COc1ccc(NC(=O)CSc2nnc(Cc3ccccc3)c(=O)n2N)cc1	-0.143% (inactive)
CC1=CC2=NC(=O)/C(=C/c3coc4ccccc4c3=O)C(=N)N2O1	0.039% (inactive)
CCNS(=O)(=O)c1ccc(CCC(=O)N2CCN(c3ccc(OC)cc3)CC2)cc1	0.369% (inactive)
Cc1ccccc1-c1ccc2c(c1)O[C@H](CN(C)Cc1ccc(C(=O)O)cc1)[C@@H](C)CN([C@H](C)CO)S2(=O)=O	-0.18% (inactive)
COC(=O)[C@]1(C)N[C@H](CN(C)C(=O)c2ccc(C(C)(C)C)cc2)[C@@H]2C(=O)N(C)C(=O)[C@@H]21	0.232% (inactive)
O=C1OCC2=C1C(c1ccccc1)CC(=O)N2c1cccc(F)c1 (stereo unspecified)	43.2% (active)
CCCNC(=O)N1C[C@@H]2[C@H](c3ccccc31)[C@@H](CO)N2C(=O)NC(C)C	-0.334% (inactive)
Cc1ccc(S(=O)(=O)c2nc(-c3cccs3)oc2NCc2cccnc2)cc1	0.137% (inactive)
CNC(=O)C[C@H]1CC[C@H]2[C@H](COc3ccc(NC(=O)c4cc(C)on4)cc3C(=O)N2C)O1	-0.057% (inactive)
Cc1ccc(S(=O)(=O)NCCC(=O)NCc2ccc(Cl)cc2)cc1C	-0.011% (inactive)
O=C(Nc1ccccc1Cl)N1CCN(c2ccc3nncn3n2)CC1	0.014% (inactive)
O=C(Nc1ccc(Cl)cc1)Nc1ccc(Oc2cccnc2)nc1	0.04% (inactive)
COc1ccc(C(C(=O)NC(C)(C)C)N(Cc2ccc(F)cc2)C(=O)CCC(=O)Nc2cc(C)on2)cc1 (stereo unspecified)	-0.347% (inactive)
O=C(C[C@H]1C=C[C@H](NC(=O)CC2CC2)[C@H](CO)O1)NCc1ccc(Cl)cc1	-0.113% (inactive)
COC(=O)Cc1nc2c(N)nc(N)nc2[nH]c1=O	44% (active)
COCC(=O)Nc1ccc2c(c1)[C@H]1C[C@@H](CC(=O)NCc3ccccc3F)O[C@H](CO)[C@H]1O2	-0.327% (inactive)
O=C(c1cccnc1)N1CC2(C1)[C@@H](c1ccccc1)[C@H](CO)N2C(=O)C1CCC1	-0.239% (inactive)
O=C(N/N=C/c1ccc(OCc2ccccc2)cc1)c1ccc(O)cc1	2.5% (active)
Cc1ccc(SC(C)C(=O)NCc2ccc(F)cc2)cc1 (stereo unspecified)	43.3% (active)
COCC#Cc1ccc2c(c1)O[C@H](CN(C)CC1CC1)[C@H](C)CN([C@H](C)CO)S2(=O)=O	0.379% (inactive)
C[C@@H]1CN([C@H](C)CO)C(=O)c2cc(N(C)C)ccc2O[C@@H]1CN(C)S(C)(=O)=O	-0.284% (inactive)
CCC(C)N(C(=O)COC(=O)C1C(C(=O)OC)=C(C)NC(C)=C1C(=O)OC)C1CCS(=O)(=O)C1 (stereo unspecified)	43.2% (active)
O=C(C[C@H]1C[C@@H]2c3cc(NS(=O)(=O)c4ccc(F)cc4)ccc3O[C@@H]2[C@@H](CO)O1)NCc1cccc(F)c1	-0.007% (inactive)
COc1ccc2c3c([nH]c2c1)[C@H](CO)N(C(=O)C1CCCCC1)CC31CCN(C(=O)c2ccncc2)CC1	-0.034% (inactive)
